Experimental data published in PubChem BioAssay (Tox21).
Activity calls are given as the source filed them. The call rests on the fitted dose curve; in most records, active means well fitted curve in the direction sought with a large enough effect in the repeat runs; inconclusive means weak or mixed curves; inactive means flat fitted curve, though single readings scatter.

Assay: qHTS assay to test for compound auto fluorescence at 460 nm (blue) in HepG2 cell free culture (AID 720685)
Settings: Cell-free culture medium, blue autofluorescence 405/460 nm; series mostly up to 91.3 µM; fluorescence, % of fluorescent control: at the top concentration
Description: U.S. Tox21 Program National Center for Advancing Translational Sciences [NCATS] NIH Chemical Genomics Center [NCGC] U.S. Environmental Protection Agency [EPA] National Institutes of Environmental Health Sciences [NIEHS] National Toxicology Program [NTP] U.S. Food and Drug Administration [FDA] Tox21 Assay Overview: Compound auto fluorescence often interferes with screening of the compound library against various biological targets and signaling pathways. Some of these compounds may have fluorophoric properties. Such properties may interfere with the assay outputs resulting in false positives and/or negatives. To decrease such complications and ensure the compound activities are relevant in terms of biological response, the Tox21 10K compound library was screened for auto fluorescence. From the fluorophores used as reporter signals in our screening assays, the auto fluorescence equivalencies of compounds against three fluorophores have been evaluated: Triamterene, Fluorescein and Rose Bengal sodium for blue, green and red fluorescence, respectively. The fluorescence intensities were measured using Excitation/Emission wavelengths at 405/460nm, 485/535nm and 540/590nm for blue, green and red labels, respectively. This assay includes the blue fluorescence data.
Tox21 Assay Protocol Summary: 5 uL of culture medium (MEM containing 10% FBS) per well was dispensed into black wall/clear bottom 1536-well plates using a Multidrop Combi Dispenser (ThermoFisher Scientific, Waltham, MA). After 23 nL compound or DMSO vehicle was transferred into assay plate by a pintool work station (Kalypsys, San Diego, CA), fluorescence intensities in the assay plates were measured by an Envision (PerkinElmer, Shelton, CT) plate reader using three labels for measuring blue, green and red fluorescence at […] 460, 535 and 590nm respectively.
On the % scale 0 is the no-effect control and ±100 the full control effect.

Row | SMILES | fluorescence, % of fluorescent control | Potency
1 | O=P(O)(O)Oc1ccccc1 | -0.124% (inactive) | –
2 | CC(=O)C(C)=O | 0.049% (inactive) | –
3 | CCCCCCCCCCCSCC(=O)O | 0.0838% (inactive) | –
4 | O=C(O)CNC(=O)c1ccccc1I | 0.0123% [at 46 µM] (inactive) | –
5 | CC(=O)OCC1=C(C(=O)O)N2C(=O)[C@@H](NC(=O)CSc3ccncc3)[C@H]2SC1 | 0.0417% [at 46 µM] (inactive) | –
6 | Cc1cccc2sc(N)nc12 | -0.0583% [at 95.7 µM] (inactive) | –
7 | CCN(CC)CCOc1ccccc1C(=O)CCc1ccccc1 | 0.0094% [at 46 µM] (inactive) | –
8 | COc1cc(NCc2ccc3nc(N)nc(N)c3c2C)cc(OC)c1OC | 0.326% [at 46 µM] (inactive) | –
9 | CC(C)Cc1ccc(CC(=O)O)cc1 | -0.0953% [at 46 µM] (inactive) | –
10 | COC1CCC=CO1 (stereo not given) | 0.112% (inactive) | –
11 | Nc1ccn([C@H]2CS[C@@H](CO)O2)c(=O)n1 | – | inactive
12 | NC(=O)c1ccccc1[N+](=O)[O-] | 0.0048% [at 95.7 µM] (inactive) | –
13 | O=S(=O)(Cl)c1c(Cl)cccc1Cl | 0.38% (inactive) | –
14 | CC(C)c1ccc(C#N)cc1 | -0.157% (inactive) | –
15 | CC1=C2[C@@H]([C@H](C)CC[C@H]2/C=C(\C)C(=O)O)[C@H](O)C1 | -0.0172% (inactive) | –
16 | CC[C@H]1OC(=O)[C@H](C)[C@@H](O[C@H]2C[C@@](C)(OC)[C@@H](O)[C@H](C)O2)[C@H](C)[C@@H](O[C@@H]2O[C@H](C)C[C@H](N(C)C)[C@H]2O)[C@](C)(O)C[C@@H](C)CN(C)[C@H](C)[C@@H](O)[C@]1(C)O | – | inactive
17 | CC(C)COC(=O)COc1cc(Cl)c(Cl)cc1Cl | -0.106% (inactive) | –
18 | CN=C(N)NC(=O)Nc1c(C)cccc1C | 0.005% [at 46 µM] (inactive) | –
19 | Nc1ccc(S(=O)(=O)NCc2ccccc2)cc1 | -0.0404% [at 46 µM] (inactive) | –
20 | CCc1ccc(C)cc1 | 0.0051% (inactive) | –

Row | SMILES | fluorescence, % of fluorescent control | Potency
21 | C1=CCC2CC=CC2C1 (stereo not given) | 0.106% (inactive) | –
22 | Cc1cccc(C)c1NC(=O)c1cc(S(N)(=O)=O)c(Cl)cc1O | -0.0148% [at 46 µM] (inactive) | –
23 | CC[C@H]1OC(=O)[C@H](C)[C@@H](O[C@H]2C[C@@](C)(OC)[C@@H](O)[C@H](C)O2)[C@H](C)[C@@H](O[C@@H]2O[C@H](C)C[C@H](N(C)C)[C@H]2O)[C@](C)(O)C[C@@H](C)/C(=N\OCOCCOC)[C@H](C)[C@@H](O)[C@]1(C)O | – | inactive
24 | CCN(CC)c1ccc(C(=C2C=CC(=[N+](CC)CC)C=C2)c2ccc(S(=O)(=O)O)cc2S(=O)(=O)[O-])cc1 | 3.19% (inactive) | –
25 | CC(C)C1CCC(C(=O)N[C@H](Cc2ccccc2)C(=O)O)CC1 (stereo not given in full) | 0.257% [at 46 µM] (inactive) | –
26 | CN1CCCN(C(c2ccccc2)c2ccc(Cl)cc2)CC1 (stereo not given) | 0.0423% [at 46 µM] (inactive) | –
27 | CC(=O)OC(C)C[N+](C)(C)C (stereo not given) | -0.0627% [at 18.6 µM] (inactive) | –
28 | CC(C)(C)C(O)/C=C/c1ccc2c(c1)OCO2 (stereo not given) | 0.0306% [at 46 µM] (inactive) | –
29 | Nc1nc2ccc(OC(F)(F)F)cc2s1 | -0.0249% [at 46 µM] (inactive) | –
30 | O=c1[nH][nH]c(=O)c2cc([N+](=O)[O-])ccc12 | -0.347% [at 95.7 µM] (inactive) | –
31 | c1ccc(CCCc2ccncc2)cc1 | 0.344% (inactive) | –
32 | Nc1ccc(NC(=O)c2ccc(N)cc2)cc1 | -0.0094% (inactive) | –
33 | O=C(CCS)OCC(COC(=O)CCS)(COC(=O)CCS)COC(=O)CCS | -0.169% (inactive) | –
34 | CC/C=C\C/C=C\C/C=C\CCCCCCCC(=O)OCC | 0.0366% [at 95.7 µM] (inactive) | –
35 | COc1ccc(CCN(C)CCCN2CCc3cc(OC)c(OC)cc3CC2=O)cc1OC | -0.0336% [at 46 µM] (inactive) | –
36 | Cc1cn([C@H]2C[C@H](F)[C@@H](CO)O2)c(=O)[nH]c1=O | -0.0195% [at 46 µM] (inactive) | –
37 | c1ccc(CNc2ncnc3c2ncn3C2CCCCO2)cc1 (stereo not given) | 0.0799% (inactive) | –
38 | Cc1ccc(S(=O)(=O)NC(=O)NC2CCCCC2)cc1 | -0.0046% [at 46 µM] (inactive) | –
39 | O=C1CC[C@@H](C(=O)O)N1 | 0.0486% [at 46 µM] (inactive) | –
40 | [Cl][Nd]([Cl])[Cl] | -0.0174% (inactive) | –
